Our source for the Potency values is PubChem BioAssay (NCATS).

Test [1] concerns the target Glucocorticoid receptor (Homo sapiens) (UniProt P04150). Put plainly: GR-GFP Redistribution (AID 450;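 active = compounds whose dose series gives a full or clear partial fitted curve of increased nuclear translocation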; note: potency is the fitted concentration of half-maximal effect). The conditions noted are these: U2OS GR-GFP nuclear translocation, laser cytometry, 2 h.
Test [2] is described as follows: S16 Schwann cell PMP22 intronic element beta-lactamase assay (AID 624044; calls by dose curve; note: nearly all actives have a fitted effect of over 15% in size). The settings on record: S16 rat Schwann cells, PMP22 element beta-lactamase FRET, 24 h; series mostly up to 17.1 µM. The procedure, abridged:
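Rat S16 Schwann cells with beta-Lac driven by a PMP22 intronic element, compound-treated 24 h at 37 °C. LiveBLAzer FRET B/G read: 460 nm normalized to potassium clavulanate vs DMSO; 535 nm FRET as viability; concentration-effect curves classified.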

In test [3] the test system is CP211. Briefly: qHTS profiling for inhibitors of Plasmodium falciparum proliferation (AID 504749). Note: nearly all actives have a fitted effect of over 60% in size. Note: potency is the fitted concentration of half-maximal effect. The settings on record: P. falciparum in erythrocytes, SYBR Green DNA, 72 h; series mostly up to 12.8 µM. The procedure, abridged: (§1)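 Parasite proliferation within erythrocytes, 72 h exposure. Endpoint: SYBR Green I fluorescence after overnight lysis at room temperature. Controls: 0.29 uM artemisinin, DMSO.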
A general note: qHTS replaces the single test concentration by a dilution series.

The test system of test [4] is CP256. The test is described as above. The settings on record: P. falciparum in erythrocytes, SYBR Green DNA, 72 h; series mostly up to 12.8 µM. The procedure, abridged: as §1
For test [5], the system named is CP266. The description is as above. The settings on record: P. falciparum in erythrocytes, SYBR Green DNA, 72 h; series mostly up to 12.8 µM. In outline:
as §1

In test [6] the test system is CP269. Described as above. The settings on record: P. falciparum in erythrocytes, SYBR Green DNA, 72 h; series mostly up to 12.8 µM. The procedure, abridged: as §1
Test [7] relates to CP297. The description is as above. The settings on record: P. falciparum in erythrocytes, SYBR Green DNA, 72 h; series mostly up to 12.8 µM. The procedure, abridged: as §1
Test [8] has as its system CP325. The description is as above. The conditions noted are these: P. falciparum in erythrocytes, SYBR Green DNA, 72 h; series mostly up to 12.8 µM. In outline: as §1
The subject of test [9] is Dd2. The test is described as above. The settings on record: P. falciparum in erythrocytes, SYBR Green DNA, 72 h; series mostly up to 12.8 µM. The procedure, abridged:
as §1

Test [10] concerns HB3. The test is described as above. The settings on record: P. falciparum in erythrocytes, SYBR Green DNA, 72 h; series mostly up to 12.8 µM. The procedure, abridged:
as §1

Test [11] relates to ATS95. The description is as above. The settings on record: P. falciparum in erythrocytes, SYBR Green DNA, 72 h; series mostly up to 12.8 µM. The procedure, abridged: as §1
The subject of test [12] is CP194. The description is as above. The conditions noted are these: P. falciparum in erythrocytes, SYBR Green DNA, 72 h; series mostly up to 12.8 µM. In outline: as §1
The test system of test [13] is CP237. The description is as above. The settings on record: P. falciparum in erythrocytes, SYBR Green DNA, 72 h; series mostly up to 12.8 µM. In outline: as §1
For test [14], the system named is CP247. The test is described as above. The settings on record: P. falciparum in erythrocytes, SYBR Green DNA, 72 h; series mostly up to 12.8 µM. In outline:
as §1

Test [15] relates to CP252. The description is as above. The conditions noted are these: P. falciparum in erythrocytes, SYBR Green DNA, 72 h; series mostly up to 12.8 µM. In outline: as §1
The test system of test [16] is CP286. The test is described as above. The settings on record: P. falciparum in erythrocytes, SYBR Green DNA, 72 h; series mostly up to 12.8 µM. The procedure, abridged: as §1
Test [17] deals with DIV14. The description is as above. The settings on record: P. falciparum in erythrocytes, SYBR Green DNA, 72 h; series mostly up to 12.8 µM. The procedure, abridged: as §1
Test [18] relates to P93_24. Described as above. The conditions noted are these: P. falciparum in erythrocytes, SYBR Green DNA, 72 h; series mostly up to 12.8 µM. The procedure, abridged:
as §1

Test [19] has as its system P94_40. Described as above. The settings on record: P. falciparum in erythrocytes, SYBR Green DNA, 72 h; series mostly up to 12.8 µM. In outline: as §1
For test [20], the system named is TAB113. Described as above. The settings on record: P. falciparum in erythrocytes, SYBR Green DNA, 72 h; series mostly up to 12.8 µM. The procedure, abridged:
as §1

Unmarked numbers belong to inactive results. Inconclusive results are not listed. The source made the active and inactive calls. Unless noted, calls come from the whole dose curve; as a rule, active = well fitted inhibition curve with a large enough effect; inconclusive = small, poorly fitted or top-dose-only effect; inactive = flat fitted curve, though single readings scatter. Bounds are passed on as bounds.

Glucocorticoid receptor (Homo sapiens), sequence (P04150 whole entry, looked up): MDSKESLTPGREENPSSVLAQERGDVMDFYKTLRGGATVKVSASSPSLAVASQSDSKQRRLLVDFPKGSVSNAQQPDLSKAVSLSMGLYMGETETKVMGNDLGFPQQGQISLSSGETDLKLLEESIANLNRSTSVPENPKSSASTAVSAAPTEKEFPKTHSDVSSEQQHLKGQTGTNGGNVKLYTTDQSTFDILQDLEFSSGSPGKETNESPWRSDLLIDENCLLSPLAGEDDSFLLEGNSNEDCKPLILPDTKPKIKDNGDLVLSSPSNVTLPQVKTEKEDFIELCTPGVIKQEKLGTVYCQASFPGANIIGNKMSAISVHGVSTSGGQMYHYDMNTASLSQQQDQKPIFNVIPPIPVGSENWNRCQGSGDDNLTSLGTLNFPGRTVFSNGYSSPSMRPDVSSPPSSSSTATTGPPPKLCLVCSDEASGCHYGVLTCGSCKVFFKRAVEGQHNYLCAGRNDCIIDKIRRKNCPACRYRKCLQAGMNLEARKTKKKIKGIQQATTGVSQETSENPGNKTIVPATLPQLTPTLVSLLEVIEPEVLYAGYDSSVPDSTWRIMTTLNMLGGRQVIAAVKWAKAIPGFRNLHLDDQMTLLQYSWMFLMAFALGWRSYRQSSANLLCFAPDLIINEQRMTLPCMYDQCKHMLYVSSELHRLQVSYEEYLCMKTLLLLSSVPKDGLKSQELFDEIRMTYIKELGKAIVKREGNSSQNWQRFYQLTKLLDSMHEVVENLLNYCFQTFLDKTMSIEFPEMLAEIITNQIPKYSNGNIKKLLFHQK

With `NCC[C@H](O)C(=O)N[C@H]1C[C@@H](N)[C@@H](O[C@H]2O[C@@H](CN)[C@@H](O)[C@@H](O)[C@@H]2O)[C@@H](O)[C@@H]1O[C@H]1O[C@@H](CO)[C@@H](O)[C@@H](N)[C@@H]1O`, in [1], the Potency was more than 20.6 µM.
On to `CCN(CC)[C@@H](C)CN1c2ccccc2Sc2ccccc21`, for which the Potency in [1] is more than 20.6 µM; in [9] it was 1.26 µM (active). Moreover, the Potency result in test [2], in test [3], in test [4], in test [5], in test [6] and in [7] was “inactive” throughout. In addition, the Potency result in test [8] and in [10] was “inactive” each time.
On to `CNCCC=C1c2ccccc2C=Cc2ccccc21`, for which the Potency in test [1] is more than 20.6 µM.
In the case of `NS(=O)(=O)c1cc2c(cc1C(F)(F)F)N[C@H](Cc1ccccc1)NS2(=O)=O`, the Potency result in [11], in [12], in test [3], in test [13], in test [14] and in [15] was “inactive” each time. In addition, the Potency result in test [4], in test [5], in test [6], in [16], in test [7] and in test [8] was “inactive” each time. Also, the Potency entry in [17], in [9], in test [10], in [18], in [19] and in test [20] was “inactive” in each case.
For `C[N+]1(C)C[C@@H](O)C[C@@H]1C(=O)[O-]`, the Potency in [1] was more than 20.6 µM.
With `NC(=O)c1ccc[n+]([C@@H]2O[C@H](COP(=O)([O-])OP(=O)(O)OC[C@H]3O[C@@H](n4cnc5c(N)ncnc54)[C@@H](O)[C@@H]3O)[C@@H](O)[C@@H]2O)c1`, the Potency result in [2], in [11], in [12], in test [3], in [13] and in [14] was “inactive” each time. The Potency result in test [15], in [4], in test [5], in test [6], in test [16] and in test [7] was “inactive” in each case. The Potency entry in test [8], in test [17], in test [9], in [10], in test [18] and in test [19] was “inactive” throughout. Further, in test [20], the Potency result was “inactive”.
With `CC(=O)N[C@H](CS)C(=O)O`, in [1], the Potency is more than 46 µM.
Regarding `c1ccc2c3c([nH]c2c1)[C@@H]1[C@H]2CC[C@H]([C@H]4CCCN[C@H]42)N1CC3`, the Potency in [1] was more than 20.6 µM.
For the compound `CN(C)c1ccc(-c2nccc(NCc3ccccc3)n2)cc1`, in test [1], the Potency is more than 46 µM.
As to `CC[C@@H]1OC(=O)[C@H](C)[C@H](O[C@@H]2C[C@](C)(OC)[C@H](O)[C@H](C)O2)[C@H](C)[C@H](O[C@@H]2O[C@@H](C)C[C@@H](N(C)C)[C@@H]2O)[C@](C)(O)C[C@H](C)C(=NOCOCCOC)[C@H](C)[C@H](O)[C@]1(C)O`, the Potency in test [1] is more than 20.6 µM. Moreover, the Potency entry in test [2], in test [11], in [12], in test [13], in test [14] and in test [16] was “inactive” throughout. The Potency result in [8], in [17], in test [10], in test [18], in test [19] and in test [20] was “inactive” each time.
For the compound `C[N+](C)(CCCOc1ccccc1)c1ccccc1`, the Potency in test [1] is more than 20.6 µM.
Take `COC(=O)[C@@H]1[C@@H]2C[C@H]3c4[nH]c5cc(OC)ccc5c4CCN3C[C@@H]2C[C@H](OC(=O)/C=C\c2cc(OC)c(OC)c(OC)c2)[C@H]1OC`: the Potency in [1] was more than 20.6 µM; in test [17], 5.73 µM (active); in [18] it was 3.16 µM (active). In addition, the Potency result in test [2] and in [5] was “inactive” in each case.
On to `c1ccc(CNc2ncnc3nc[nH]c23)cc1`, for which, in [1], the Potency is more than 20.6 µM.
In the case of `CCO[C@H]1O[C@@H]([C@H](COCc2ccccc2)OCc2ccccc2)[C@@H](OCc2ccccc2)[C@H]1O`, the Potency in [1] is more than 20.6 µM. In addition, the Potency result in [2], in test [11], in test [12], in [3], in [13] and in test [14] was “inactive” in each case. Moreover, the Potency entry in [15], in [6], in test [16], in test [7], in [8] and in test [9] was “inactive” throughout. In test [20], the Potency result was “inactive”.
For the compound `O=C(O)COCCN1CCN([C@@H](c2ccccc2)c2ccc(Cl)cc2)CC1`, the Potency result in test [11], in test [12], in test [3], in test [13], in [14] and in test [15] was “inactive” in each case. Further, the Potency entry in test [4], in [5], in [6], in [16], in test [7] and in test [8] was “inactive” throughout. In addition, the Potency result in test [17], in [9], in test [19] and in test [20] was “inactive” throughout.
On to `CCCC(=O)Nc1ncnc2c1ncn2[C@@H]1O[C@H]2COP(=O)(O)O[C@@H]2[C@@H]1OC(=O)CCC`, for which the Potency in test [1] is more than 20.6 µM.
With `CS(=O)(=O)Nc1cccc(-c2nc(Nc3ccc(F)cc3)c3ccccc3n2)c1`, the Potency in test [1] was more than 46 µM.
On the same count and under the same terms, for `O=c1cc(-c2ccc(O)cc2)oc2c([C@H]3O[C@@H](CO)[C@@H](O)[C@@H](O)[C@@H]3O)c(O)cc(O)c12` the value was more than 20.6 µM.
For the compound `CC1=C(C(=O)O)N2C(=O)[C@@H](NC(=O)[C@@H](N)c3ccc(O)cc3)[C@@H]2SC1`, the Potency entry in test [2], in test [11], in [12], in [13], in test [14] and in test [15] was “inactive” in each case. Besides, the Potency result in [4], in test [5], in test [6], in test [16], in test [7] and in test [8] was “inactive” each time. Further, the Potency result in [17], in test [9], in test [10], in test [18], in test [19] and in [20] was “inactive” each time.
